Here are results for 15 compounds from PubChem BioAssay.

Values joined by “and” are separate entries in the source; they are usually repeats but may differ in a detail not shown here. Identical values can stand only once. Values without a mark were called inactive. Inconclusive results are not listed. Active and inactive are the calls of the source.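 Rule for the calls, unless noted: active = z-score of at least 1.8 in each of two replicates, scored against plate mean and spread of sample wells; inactive = the rest.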

The test system of test [1] is Neuropilin-2 / VEGF-C interaction (human). The test is described as follows: small molecules blocking Neuropilin-2/VEGF-C interaction – biochemical, microplate binding format, z-score (AID 743281; call rule not given here). The note with it: microplate NRP2/VEGF-C binding assay; hits give low values.
A short description of test [2]: viability loss in pontine glioma line – cell-based, SU-DIPG-XVII, MIPE5.0, CellTiter-Glo, qHTS, dose response (AID 1347060; cut-off not given, nearly all actives have AC50 up to about 26 µM). The settings on record: CellTiter-Glo ATP luminescence. On the technique in general: In ATP-based viability assays light output follows the ATP content of the culture.
Test [3] in a line: viability loss in pontine glioma line – cell-based, SU-DIPG-XIII, MIPE4.0, CellTiter-Glo, qHTS, dose response (AID 1347061; cut-off not given, nearly all actives have AC50 up to about 37 µM;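 note: cells exposed to compound for 48 hours before readout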). The settings on record: CellTiter-Glo ATP luminescence.
A short description of test [4]: viability loss in pontine glioma line – cell-based, JHH-DIPG-1, MIPE4.0, CellTiter-Glo, qHTS, dose response (AID 1347062; cut-off not given, nearly all actives have AC50 up to about 27 µM). The note with it: JHH-DIPG-1 viability, CellTiter-Glo ATP luminescence.
Test [5] can be described thus: viability loss in pontine glioma line – cell-based, SU-DIPG-XXV, MIPE5.0, CellTiter-Glo, qHTS, dose response (AID 1347065; cut-off not given, nearly all actives have AC50 up to about 26 µM;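 note: cells exposed to compound for 48 hours before ATP readout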). The note with it: CellTiter-Glo ATP luminescence.
Test [6] can be described thus: growth inhibition of DIPG cells – cell-based, MIPE4.0 library, CellTiter-Glo luminescence, qHTS (AID 1347066; cut-off not given, nearly all actives have AC50 up to about 30 µM;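 note: cells exposed to compound for 48 hours before readout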). The settings on record: SU-DIPG-VI viability, CellTiter-Glo ATP luminescence.
Test [7] can be described thus: JHH-DIPG-1 glioma cell viability, MIPE5.0 library, CellTiter-Glo luminescence, qHTS (AID 1347067; cut-off not given, nearly all actives have AC50 up to about 26 µM;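 note: cells exposed to compound for 48 hours before readout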). The note with it: JHH-DIPG-1 glioma viability, CellTiter-Glo ATP luminescence.
Test [8] can be described thus: growth inhibition of DIPG cells – cell-based, MIPE5.0 library, qHTS (AID 1347068; cut-off not given, nearly all actives have IC50 up to about 30 µM). The note with it: SU-DIPG-XXV viability. For orientation: Quantitative high-throughput screening tests each substance at several concentrations.
For test [9], the target named is NAD(+) hydrolase SARM1 (Homo sapiens) (UniProt Q6SZW1). The test is described as follows: blocking NAD cleavage by SARM1 SAM-TIR – cell lysate, NAD-Glo luminescence (AID 1508614;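 active = compound whose remaining NAD level is above about 45 nM, limit read from the data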;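 note: higher remaining NAD means stronger inhibition of SARM1 NADase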). The note with it: SAM-TIR HEK293T lysate NADase, at 1 µM, hits give high values.
The target in test [10] is Mitogen-activated protein kinase 7 (Homo sapiens) (UniProt Q13164). The test is described as follows: Gal4-ERK5 driven luciferase induction – cell-based, HTS, primary screen (AID 1508626;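 active = luciferase signal above three times the same-plate solvent-only control wells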;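 note: luciferase driven by Gal4-ERK5 fusion binding five Gal4 sites before minimal TATA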). The settings on record: HeLa Gal4-ERK5 transactivation, 18 h, at 5 µM, hits give high values.
Test [11] is described as follows: compounds altering circadian rhythm period length – cell-based, LOPAC library, luminescence reporter (AID 2774; call rule not given here;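 note: values are relative to mean of DMSO wells on each plate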). The settings on record: circadian reporter cells, at 7 µM, actives lie on both sides.
In test [12] the test system is Hepatitis C virus NS3 helicase. The test is described as follows: blockers of NS3h binding to ssDNA – biochemical, fluorescence polarization, LOPAC1280 library, primary screen (AID 687035; in the data active = inhibition above about 37%). The settings on record: Purified HCV NS3 helicase, Cy5-dT15 ssDNA binding fluorescence polarization; hits give high values; concentration not given here. A general note: In fluorescence polarisation assays a small probe gives low polarisation when free and higher when bound to something large.

Test [13] in a line: compounds altering Cy5-DNA-NS3h complex signal – biochemical, LOPAC1280, artefact control for HCV NS3 helicase inhibitor project (AID 687037; call rule not given here). The settings on record: Cy5-DNA-NS3h complex fluorescence interference counterscreen.
In test [14] the test system is Aerobactin synthetase IucA (Klebsiella pneumoniae). Put plainly: inhibition of K. pneumoniae IucA enzyme – biochemical, Tocris library, absorbance (AID 1345561; call rule not given here;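 note: 100% = enzyme without compound and 0% = no enzyme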). The settings on record: purified IucA enzyme assay, absorbance (OD) read-out; hits give low values;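 tested at 8 µM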.
Test [15] in a line: viability loss in pontine glioma line – cell-based, SU-DIPG-IV, MIPE4.0, CellTiter-Glo, qHTS, dose response (AID 1347063; cut-off not given, nearly all actives have AC50 up to about 30 µM;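 note: compound exposure lasted 48 hours before the viability readout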). The settings on record: CellTiter-Glo ATP luminescence.
A short description of test [16]: blockers of cellular phospholipid synthesis – cell-based, LOPAC library, screen 4, primary screen (AID 1347384; call rule not given here). The note with it: animal cells, phospholipid biosynthesis inhibition screen; at 10 µM.
Test [17] in a line: galactose survival enhancers in mitochondrial complex I cybrids – cell-based, galactose medium, ATP luminescence, primary screen (AID 1645843).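 Note: positive z means more ATP and so rescue of galactose-driven cybrid death.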 The settings on record: complex I mutant cybrid cells, 72 h, hits give high values.
A short description of test [18]: viability loss in pontine glioma line – cell-based, SU-DIPG-XIII, MIPE5.0, CellTiter-Glo, qHTS, dose response (AID 1347064; cut-off not given, nearly all actives have AC50 up to about 23 µM). The note with it: CellTiter-Glo ATP luminescence.

NAD(+) hydrolase SARM1 (Homo sapiens), sequence (Q6SZW1 whole entry, looked up, the tested form may be a part): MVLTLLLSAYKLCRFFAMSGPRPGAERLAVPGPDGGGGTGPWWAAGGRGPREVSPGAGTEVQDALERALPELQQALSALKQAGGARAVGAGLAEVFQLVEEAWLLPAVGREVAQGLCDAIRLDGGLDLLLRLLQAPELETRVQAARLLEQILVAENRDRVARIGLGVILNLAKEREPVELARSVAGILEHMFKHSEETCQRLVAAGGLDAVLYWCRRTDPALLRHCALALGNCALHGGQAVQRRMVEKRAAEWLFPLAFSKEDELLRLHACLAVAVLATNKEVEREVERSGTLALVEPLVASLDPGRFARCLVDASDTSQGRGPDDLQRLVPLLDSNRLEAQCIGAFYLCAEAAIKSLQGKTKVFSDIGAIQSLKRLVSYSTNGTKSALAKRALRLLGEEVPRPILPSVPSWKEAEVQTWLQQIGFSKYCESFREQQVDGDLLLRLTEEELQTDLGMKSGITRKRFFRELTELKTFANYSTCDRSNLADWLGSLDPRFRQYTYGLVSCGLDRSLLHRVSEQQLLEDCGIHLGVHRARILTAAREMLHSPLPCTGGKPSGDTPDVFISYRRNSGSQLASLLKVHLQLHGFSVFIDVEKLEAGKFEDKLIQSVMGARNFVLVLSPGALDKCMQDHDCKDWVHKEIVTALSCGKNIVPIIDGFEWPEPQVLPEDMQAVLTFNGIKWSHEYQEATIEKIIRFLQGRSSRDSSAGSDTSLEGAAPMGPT
Mitogen-activated protein kinase 7 (Homo sapiens), sequence (Q13164 whole entry, looked up, the tested form may be a part): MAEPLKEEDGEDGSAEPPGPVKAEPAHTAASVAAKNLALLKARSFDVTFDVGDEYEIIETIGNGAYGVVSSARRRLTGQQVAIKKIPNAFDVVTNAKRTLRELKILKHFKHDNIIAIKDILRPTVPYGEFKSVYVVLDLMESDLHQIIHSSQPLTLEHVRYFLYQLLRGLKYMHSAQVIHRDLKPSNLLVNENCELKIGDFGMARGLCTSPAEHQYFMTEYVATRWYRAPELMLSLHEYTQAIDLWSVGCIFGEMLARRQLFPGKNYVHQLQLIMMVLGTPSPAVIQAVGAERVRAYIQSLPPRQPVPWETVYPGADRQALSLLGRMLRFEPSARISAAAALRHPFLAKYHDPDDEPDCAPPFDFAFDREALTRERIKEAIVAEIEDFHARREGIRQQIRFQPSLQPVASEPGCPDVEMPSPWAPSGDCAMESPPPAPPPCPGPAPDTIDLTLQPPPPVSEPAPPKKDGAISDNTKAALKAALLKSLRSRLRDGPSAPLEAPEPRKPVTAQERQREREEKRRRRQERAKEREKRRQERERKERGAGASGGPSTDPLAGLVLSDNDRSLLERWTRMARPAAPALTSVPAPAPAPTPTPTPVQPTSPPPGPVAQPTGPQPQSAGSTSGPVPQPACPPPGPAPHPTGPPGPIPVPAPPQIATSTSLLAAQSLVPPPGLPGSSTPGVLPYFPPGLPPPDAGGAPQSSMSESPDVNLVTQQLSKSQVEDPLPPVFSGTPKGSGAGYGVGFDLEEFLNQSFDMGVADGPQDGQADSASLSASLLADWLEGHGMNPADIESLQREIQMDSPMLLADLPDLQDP

`C[C@H]1O[C@H](O[C@H]2[C@H](O)[C@@H](O)[C@@H](O[C@H]3[C@H](O)[C@@H](O)C(O)O[C@@H]3CO)O[C@@H]2CO)[C@H](O)[C@@H](O)[C@@H]1N[C@H]1C=C(CO)[C@@H](O)[C@H](O)[C@H]1O` (stereo partly drawn): the z-score in test [1] is -1.33. The compound was classed as inactive in test [2], in test [3], in test [4], in [5], in test [6] and in test [7]. In addition, the result in test [8] was inactive. The remaining NAD in test [9] was 10 nM. The luciferase signal in test [10] is 52 AU.

As for `CN(C)CCCC1(c2ccc(F)cc2)OCc2cc(C#N)ccc21` (stereo not drawn), the period change in test [11] is -0.06 h. Besides, the inhibition (as a rule, the change of the read-out against control, counted positive when it falls) in test [12] was -4%. For the same compound, in test [13], the fluorescence ratio (interference) is 1. In addition, the z-score in test [1] is 0.0126. The remaining activity (usually the signal under treatment as a percentage of the control signal) in [14] is 108%. The result in test [15], in test [6] and in [16] was inactive. The remaining NAD in test [9] was 10 nM. The luciferase signal in test [10] is 68 AU.

On to `Cc1cccc(CCN2CCC(C(=O)c3ccc(NS(C)(=O)=O)cc3)CC2)n1`, for which the z-score in [1] was -0.668; in test [17] it was 0.46 and -0.045. The remaining activity in [14] is 104%.

For the compound `CCC(CO)NCCNC(CC)CO` (stereo not drawn), the z-score in test [17] is 0.45.

As for `CC1(C)SC2C(NC(=O)C(N)c3ccccc3)C(=O)N2C1C(=O)O` (stereo not drawn), the z-score in test [17] was 0.46.

Consider `Nc1ccn([C@@H]2CS[C@H](CO)O2)c(=O)n1`, for which the z-score was 0.62 in [1] and 1.21 in test [17]. The call in test [2], in [18], in [5], in test [7] and in [8] was inactive. The remaining NAD in test [9] was 10 nM.

As for `CC1CC2C3CCC4=CC(=O)C=CC4(C)C3(F)C(O)CC2(C)C1(O)C(=O)CO` (stereo not drawn), in test [17], the z-score is 1.66.

As for `COc1cc(C)c(/C=C/C(C)=C/C=C/C(C)=C/C(=O)O)c(C)c1C`, the call in test [4], in test [7] and in test [8] was inactive. For the same compound, the concentration at half-maximal activity (AC50) (in general, the concentration at which the activity in the assay is half-maximal) in test [5] is 11.8 µM (active). In test [17], the z-score is -0.775.

Turning to `CC1(C)SC2C(NC(=O)Cc3ccccc3)C(=O)N2C1C(=O)O` (stereo not drawn), in [17], the z-score was -0.1.

Consider `CC(COc1ccccc1Cc1ccccc1)N1CCCCC1` (stereo not drawn), for which the results for the z-score in test [1] and in test [17] were -1.06 and -1.81, respectively.

For the compound `CC(C)OC(=O)CCC/C=C\C[C@@H]1[C@@H](CC[C@@H](O)CCc2ccccc2)[C@H](O)C[C@@H]1O`, the z-score was -0.836 in test [1] and 0.01 in test [17].

Consider `C=CCc1ccc(O)c(-c2ccc(O)c(CC=C)c2)c1`, for which the z-score in [1] was -0.759; in test [17], -1.87. Also, the compound was classed as inactive in [3]. In addition, the AC50 in test [15] is 23.5 µM (active).

Take `CC(=O)OCC(=O)C12OC3(CCCC3)OC1CC1C3CCC4=CC(=O)C=CC4(C)C3(F)C(O)CC12C` (stereo not drawn): the z-score in test [17] is -1.46.

Take `COc1ccnc(CS(=O)c2nc3cc(OC(F)F)ccc3[nH]2)c1OC` (stereo not drawn): the z-score in test [1] was 0.437; in test [17], 0.63.

`CCC(C)n1ncn(-c2ccc(N3CCN(c4ccc(OCC5COC(Cn6cncn6)(c6ccc(Cl)cc6Cl)O5)cc4)CC3)cc2)c1=O` (stereo not drawn): the z-score in test [1] is 0.805; in test [17], -1.48 and 0.09.
